Records with an inconclusive call do not appear. Active and inactive are the calls of the source. Unless noted, no rule for the calls is given here.
Tests used:
[1] = qHTS profiling for inhibitors of Plasmodium falciparum (3D7) proliferation (AID 743322);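 also: infected erythrocytes exposed to compound for 72 h before lysis; 100% = DMSO vehicle wells and 0% = 0.29 µM artemisinin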; settings: P. falciparum 3D7 proliferation; at 28.7 µM (top of the series)
Summary of the method: (§1)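 Erythrocytes infected with P. falciparum (0.3% parasitemia, 2.5% hematocrit) incubated with compounds 72 h at 37 C, 5% CO2. Lysis with saponin/Triton buffer containing SYBR Green I, overnight at room temperature in the dark; DNA fluorescence (485/535 nm) normalised to 0.29 uM artemisinin and DMSO.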

[2] = qHTS profiling for inhibitors of Plasmodium falciparum (DD2) proliferation (AID 743323); settings: lower = more inhibition; at 28.7 µM (top of the series)
Summary of the method: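 SYBR Green fluorescence (ex 485, em 535 nm) of lysed cultures gives parasite DNA content; wells normalized to artemisinin (0.29 uM) and DMSO controls. Infected red cells: 0.3% parasitemia, 2.5% hematocrit, 72 h, 37 C.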

[3] = qHTS profiling of the MIPE4 collection as inhibitors of Plasmodium falciparum (3D7) proliferation (AID 743344);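 also: scaled between DMSO vehicle wells and 0.29 µM artemisinin as full inhibition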; settings: P. falciparum 3D7 in erythrocytes, SYBR Green DNA fluorescence, 72 h; at 28.5 µM (top of the series) unless noted
Summary of the method: as §1

[4] = qHTS profiling of the MIPE4 collection as inhibitors of Plasmodium falciparum (DD2) proliferation (AID 743345); settings: P. falciparum Dd2 in erythrocytes, SYBR Green DNA, 72 h; at 28.5 µM (top of the series) unless noted
Summary of the method: as §1

[5] = qHTS profiling of the MIPE4 collection as inhibitors of Plasmodium falciparum (DD2) proliferation (Rep 2) (AID 743346); settings: P. falciparum Dd2 in erythrocytes, SYBR Green DNA, 72 h; at 28.5 µM (top of the series) unless noted
Summary of the method: as §1

[6] = qHTS profiling of the MIPE4 collection as inhibitors of Plasmodium falciparum (HB3) proliferation (AID 743347);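 also: plate controls were DMSO vehicle wells for no effect and artemisinin wells for full effect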; settings: P. falciparum HB3 in erythrocytes, SYBR Green DNA, 72 h; at 28.5 µM (top of the series) unless noted
Summary of the method: as §1

[7] = High-throughput drug toxicity screening in the BPDCN cell line Gen2.2 (AID 1224824); settings: Gen2.2 BPDCN cells; at 45.8 µM (top of the series) unless noted;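 also: cells exposed to compounds for 48 h before reading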
Summary of the method: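 Gen2.2 cells, 500 per well in phenol red-free RPMI with 10% FBS, exposed to compounds 48 h at 37 C, 5% CO2; viability by CellTiter-Glo luminescence. Percent activity scaled to DMSO (100%) and 9.2 uM bortezomib final (0%).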

[8] = qHTS assay for measurement of the activity of small molecule inhibitors on Zika virus induced Caspase-3 activity in human iPSC derived neural progenitor cells (hNPCs) (AID 1224857; active = well fitted curve in the direction sought with a large enough effect; an effect the other way counts as inactive or inconclusive; also: % of control where 0% means no effect; nearly all actives have a fitted effect of over 65% in size)
Summary of the method: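 Values are percent inhibition of virus-induced caspase-3/7 signal, scaled between uninfected cells and ZIKV-infected cells. Infection used 2 FFU/cell for 6 h after 1 h compound exposure.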

[9] = qHTS profiling for inhibitors of Plasmodium falciparum (HB3) proliferation (AID 743324; active = well fitted curve in the direction sought with a large enough effect; an effect the other way counts as inactive or inconclusive;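 also: 100% = DMSO vehicle wells and 0% = artemisinin-treated control wells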); settings: Plasmodium falciparum HB3 blood-stage proliferation; at 28.7 µM (top of the series)
Summary of the method: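 P. falciparum HB3 grown in erythrocytes (0.3% parasitemia, 2.5% hematocrit final) with compound for 72 h at 37 C, 5% CO2. Parasite DNA detected by SYBR Green after saponin/triton lysis overnight; normalized to 0.29 uM artemisinin and DMSO.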

[10] = High-throughput drug toxicity screening in the BPDCN cell line Cal-1 (AID 1224825); settings: Cal-1 BPDCN cell viability, qHTS; at 45.8 µM (top of the series) unless noted
Summary of the method: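 Exponentially growing Cal-1 cells, 500 per well in phenol red-free RPMI with 10% FBS, were exposed to compounds for 48 h at 37 °C, 5% CO2. Viability was read by CellTiter-Glo luminescence and normalised to DMSO (100%) and 9.2 uM bortezomib (0%).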

SMILES	remaining parasite growth % (stronger effect = lower value) [1] [%]	activity, percent of control [2] [%]	parasite growth, % of DMSO control [3] [%]	parasite growth remaining, % of DMSO control (lower = more inhibition) [4] [%]	parasite growth, % of control (lower = inhibition) [5] [%]	growth, % of control [6] [%]	cell viability, % of control (lower = more cytotoxic) [7] [%]	Potency [8]	remaining proliferation (% of control), lower = more inhibition [9] [%]	viability (% of control) [10] [%]
CC1(O)CC(c2nc(-c3ccc4ccc(-c5ccccc5)nc4c3)c3c(N)nccn23)C1 (stereo unspecified)	0.533	2.21	9.23	19	10.7	5.32	117	inactive		
O=C(c1ccc(Nc2nccc(-c3cc4ccccc4s3)n2)cc1)N1CCC(N2CCCC2)CC1	-2.23	-0.895	4.58	6.27	18.7	4.99	11.5	inactive	-1.21	
Cc1ccc2nc(NC(=O)CSc3nc4c(c(=O)n3-c3ccccc3)SCC4)sc2c1			29.9	82.9	72.4		120	inactive		
CCOC(=O)C1=C(C)NC2=C(C(=O)CC(C)(C)C2)C1c1ccc(-c2ccccc2)cc1 (stereo unspecified)								inactive		4.47
CNC(=O)c1ccccc1Nc1nc(Nc2ccc(N3CCOCC3)cc2OC)ncc1Cl				10.3	22.9	7.48	18.7	inactive		
Cc1cn2cc(C(=O)N(C)CCO)cc(N[C@@H]3CCOc4cccc(C)c43)c2n1			33.4	86.7	47.2	47.6	152	inactive		
CC[C@@]1(O)C(=O)OCc2c1cc1n(c2=O)Cc2cc3cc(O)ccc3nc2-1				12.6	16.8	5.75	4.43	inactive		
Cc1nc2ccc(CN(C)c3ccc(C(=O)N[C@@H](CCC(=O)O)C(=O)O)s3)cc2c(=O)[nH]1			211	106	54.1		185	inactive		
CS(=O)(=O)N1CCN(Cc2cc3nc(-c4cccc5[nH]ncc45)nc(N4CCOCC4)c3s2)CC1								inactive		27.7
Cc1cc(C(=O)N2CCN(c3cccc(Cl)c3)CC2)n(-c2ccccc2)n1			97.2	107	98.6	108	88.4	inactive		
OCCCNc1cc(-c2ccnc(Nc3cccc(Cl)c3)n2)ccn1			5.7	10.1	19.1	6.21	4.08	inactive		
Nc1ccc(C(=O)c2cc3c(ccc4ccccc43)[nH]2)cc1	114	98.8	292	83.6	118	409	66.8	inactive	99.1	
CC(C)(C)NC(=O)[C@H]1CN(Cc2cccnc2)CCN1C[C@@H](O)C[C@@H](Cc1ccccc1)C(=O)N[C@H]1c2ccccc2C[C@H]1O				42.6	27.8	7.39	129	inactive		
Nc1nc(-c2nn(Cc3ccccc3F)c3ncccc23)nc(N)c1N1CCOCC1			28.3				199	inactive		
